Assay outcomes: PubChem, National Center for Advancing Translational Sciences (NCATS)
Tb PFK block: T. brucei PFK enzyme inhibition. O15648. T. brucei PFK, ADP-Glo luminescence. Potency, µM (top dose mostly 57.5 µM), without a hit: top-dose activity, negative = inhibition, actives largely listed as inhibitors. 330,000 compounds, 0.17% hits;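 note: potency is the fitted concentration of half-maximal effect; 0% = uninhibited 1x PFK enzyme wells and -100% = no-enzyme wells; nearly all actives have a fitted effect of over 60% in size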
Target sequence (O15648 whole entry, looked up): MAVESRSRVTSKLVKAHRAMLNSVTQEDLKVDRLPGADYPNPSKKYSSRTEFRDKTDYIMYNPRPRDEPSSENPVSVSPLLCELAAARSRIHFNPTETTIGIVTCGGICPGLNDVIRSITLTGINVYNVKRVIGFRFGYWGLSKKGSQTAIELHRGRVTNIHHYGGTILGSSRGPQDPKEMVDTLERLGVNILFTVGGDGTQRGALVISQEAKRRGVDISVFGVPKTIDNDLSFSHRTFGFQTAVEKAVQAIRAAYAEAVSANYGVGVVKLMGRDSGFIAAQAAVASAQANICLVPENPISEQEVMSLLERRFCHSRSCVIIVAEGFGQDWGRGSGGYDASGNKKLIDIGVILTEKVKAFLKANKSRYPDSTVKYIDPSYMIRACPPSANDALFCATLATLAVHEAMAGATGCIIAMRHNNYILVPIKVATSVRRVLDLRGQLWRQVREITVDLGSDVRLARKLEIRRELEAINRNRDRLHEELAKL
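ADP-Glo luminescence quantified ADP after 45 min at room temperature, with 1.25 nM T. brucei PFK, 0.1 mM ATP and 0.5 mM fructose-6-phosphate in pH 8.0 TEA buffer. qHTS titrations up to 57 µM; curves classified by quality.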
PGK inhibitor: T. brucei PGK inhibition; Potency, µM (doses to about 57.5 µM), for inactives: at the top dose activity change, negative = inhibition, actives largely listed as inhibitors; PGK/GAPDH coupled, Kinase-Glo luminescence, 60 min; 380,000 compounds, 0.043% hits; note: potency is the fitted concentration of half-maximal effect; nearly all actives have a fitted effect of over 60% in size
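Luminescent ATP detection (Kinase-Glo Plus) follows a 60-minute room-temperature incubation, with wells lacking PGK as controls. Buffer: 100 mM TEA (pH 7.6), 5 mM MgCl2, 0.01% Tween-20. Coupling enzyme GAPDH (100 nM final) supplies unstable 1,3-BPG in-well.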
PI5P4K alpha inh: inhibitors of human PI5P4K alpha; P48426; PI5P4Kalpha enzyme, ADP-Glo luminescence, 60 min; stronger effect = lower value; max response, %; 330,000 compounds, 1.2% hits; active = max response of -50% or lower; inconclusive = between -30% and -50%; inactive = -30% or higher; note: value at the top dose of about 77 µM
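ADP-Glo luminescence end-point read after a 60 min room-temperature kinase reaction of PI5P4Kalpha plus substrate, initiated with ATP at 5 microM final. Buffer: 0.038 M HEPES pH 7.4, EGTA, 0.1% CHAPS, 5% DMSO.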
Pin1 inhibitor: blocks the human prolyl isomerase Pin1; Q13526; Pin1 FP peptide displacement, HiFluor488, 10 min; Potency, µM (series often up to 115 µM), for the others: at the top dose activity, negative = inhibition, actives largely listed as inhibitors; 390,000 compounds, 0.009% hits; AID 504891; active = well fitted inhibition curve with a large enough effect in the polarisation, with a control signal flat, not every such curve was filed as active; inconclusive = small, poorly fitted or top-dose-only effect, or effect the other way, or a change in a side signal; inactive = no such curve, though single readings can be large or run the other way; the % refers to the polarisation; note: potency is the fitted concentration of half-maximal effect
Target sequence (Q13526 whole entry, looked up): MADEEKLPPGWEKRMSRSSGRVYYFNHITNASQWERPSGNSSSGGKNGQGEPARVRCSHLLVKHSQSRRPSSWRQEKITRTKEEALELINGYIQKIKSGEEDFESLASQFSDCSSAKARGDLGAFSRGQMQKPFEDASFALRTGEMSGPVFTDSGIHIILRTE
PI4K2A inh: PI4K2A (human) kinase inhibition. AID 1346378. activity change, negative = inhibition, % at 76.9 µM. 420,000 compounds, 0.13% hits. purified PI4K2A, ADP-Glo luminescence, 1 h; stronger effect = lower value. Q9BTU6; in the data active = activity change below about -50%; inconclusive = mostly about -30% to -49%;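 note: -100% = wells without enzyme as full effect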
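PI4K2A activity was measured by ADP-Glo luminescence: enzyme (4 ug/mL stock) and phosphatidylinositol (1.2 mM stock) in Tris pH 7.5/MgCl2/EGTA/Triton X-100 buffer were reacted with ATP (300 microM stock) for one hour at ambient temperature.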
* = called active by the depositor; i = inactive; ? = inconclusive; . = not tested or not shown. The sample as a whole holds a higher share of hits than the screen did. Unless noted, calls come from the whole dose curve; as a rule, active = well fitted curve in the direction sought with a large enough effect; inconclusive = small, poorly fitted or top-dose-only effect, or another doubt; inactive = no such curve, though single readings can be large; an effect the other way counts as inactive or inconclusive. Unless noted, % is set by controls: 0 for no effect and ±100 for the full control effect.

SMILES	Tb PFK block	PGK inhibitor	PI5P4K alpha inh	Pin1 inhibitor	PI4K2A inh
O=C1CC(/C=C/c2ccco2)=Nc2ccccc2N1	3.2%	2.2%	-73.0*	?	?
COc1ccc(NS(=O)(=O)c2cccc(C(=O)NNC(=O)c3cccn3C)c2)cc1	?	-2.9%	-75.4*	?	-21.9
Cc1[nH]cnc1C(=O)N/N=C/c1c(Cl)cccc1Cl	?	?	?	2.6%	-68.9*
COCc1[nH]c(=S)c(C#N)cc1C(=O)OC	-2.9%	24.3%	-61.7*	?	-5.1
C=CCn1c(SCC(=O)NC2CCCCC2)nc2ccccc2c1=O	4.1%	-1.8%	-5.0	-5.6%	-5.7
COC(=O)c1cc(F)c(S(=O)(=O)N2CCN(S(=O)(=O)c3ccc4c(c3)OCCO4)CC2)cc1F	.	.	.	-4.1%	.
CCOC(=O)c1nn(-c2ccccc2)c(=O)c2c(N)scc12	-2.3%	-12.1%	-60.5*	?	?
COc1ccc(-c2[nH]nc3c2C(c2ccsc2)C(C#N)=C(N)O3)cc1 (stereo not given)	5.0%	-2.4%	.	2.1%	-0.3
CCOC(=O)CC[C@H]1CC[C@]2(CCCN(S(=O)(=O)c3ccccc3)C2)O1	.	.	.	.	-4.1
COc1cccc(/C=N/Nc2ccc(C(=O)O)cc2)c1O	-10.8%	-0.5%	-21.1	0.0%	-73.0*
N#Cc1cnc2sc3ccccc3n2c1=N	0.8%	-8.1%	-60.6*	-6.8%	-24.3
O=S1(=O)CC2c3ccccc3CCN2CN1Cc1ccccc1 (stereo not given)	.	.	.	.	3.1
CCOC(=O)C1=C(O)/C(=C\c2ccc(CNC(=O)C(=O)Nc3ccccc3)o2)N=C1C	-20.8%	-5.1%	-64.7*	-22.9%	-23.5
CCOC(=O)c1csc(NC(=O)C2CCCN(S(=O)(=O)c3ccc(Br)s3)C2)n1 (stereo not given)	.	.	.	.	-0.2
CN1CCN(C(=S)NC(=O)c2ccc(Cl)cc2)CC1	-18.9%	-5.1%	-90.7*	-4.1%	5.0
CC(C)CS(=O)(=O)C1=NSC2=NC(=O)/C(=C\c3ccc(OC(=O)c4ccco4)cc3)C(=N)N21	-7.8%	-12.1%	-85.9*	0.6%	-7.4
O=C(O)c1ccc(NC(=S)NC(=O)c2ccc(-c3ccccc3)cc2)cc1	2.7%	-18.0%	-54.6*	8.5%	-0.5
COc1ccc(NC(=S)NC(NC(=O)CCl)C(Cl)(Cl)Cl)c([N+](=O)[O-])c1 (stereo not given)	-1.2%	-3.4%	-55.2*	-6.7%	-20.9
O=C(OC12CCCN(C1)/C(=C/c1ccc(Cl)cc1)C2)c1ccco1 (stereo not given)	.	.	.	.	-2.3
COc1ccc(C(c2c(C)[nH]n(C(N)=S)c2=O)C(C#N)C#N)cc1 (stereo not given)	-11.0%	i	-1.5	-5.8%	25.0
CC(=O)Nc1ccc(C2=NNC(=Nc3cccc(S(=O)(=O)N(C)C)c3)SC2)cc1	-26.0%	.	-71.0*	-2.8%	-27.9
C=CCn1c(SCC(C)=O)nc2scc(-c3ccc(C)o3)c2c1=O	-12.2%	1.7%	0.1	2.6%	-1.3
Cc1c(P(=S)(c2ccccc2)c2ccccc2)c2ccccc2n1CCCc1ccccc1	.	.	.	-3.2%	.
COc1ccc(C(=O)CSc2ccc(-c3ccccc3)nn2)cc1	2.2%	-4.5%	5.4	-0.6%	-3.1
Cc1cc2c(s1)c1cnn(Cc3ccc(F)c(C)c3)c(=O)c1n2C	.	.	.	0.3%	.
SMILES	Tb PFK block	PGK inhibitor	PI5P4K alpha inh	Pin1 inhibitor	PI4K2A inh
O=C(Nc1ccc(C(=O)N2CCCC2)cc1)c1ccccc1F	?	?	.	-3.1%	-70.3*
Cc1ccc(OCC(=O)c2c(N)n(C)c(=O)n(C)c2=O)c([N+](=O)[O-])n1	?	?	-50.2*	.	-14.8
CN1CCN(c2ccc(S(=O)(=O)N3CCCCC3)cn2)CC1	-3.3%	-20.4%	-3.2	-12.9%	-5.6
CCn1c(O)c(/C=C/C=C/C=Nc2ccccc2)sc1=S	5.6%	-6.8%	-63.0*	37.6%	-1.1
O=C(N/N=C/c1cc(Br)c(Br)o1)c1ccc2c(c1)OCCO2	-20.3%	-8.0%	-56.8*	29.7%	-12.6
C#Cc1ccc(-c2ccccc2F)cc1	.	.	.	.	0.3
O=c1c(-c2c(O)cc(O)c3c(=O)cc(-c4ccc(O)cc4)oc23)c(-c2ccc(O)cc2)oc2cc(O)cc(O)c12	-25.6%	?	-82.7*	?	?
Nc1nnnn1/N=C/c1ccccc1	5.5%	-5.6%	1.6	1.2%	-6.3
CN(C)CCCN(C(=O)c1cc2cc([N+](=O)[O-])ccc2s1)c1nc2cc3c(cc2s1)OCCO3	3.2%	0.0%	-69.4*	?	-6.5
Cn1nnnc1Sc1ncnc2scc(-c3ccccc3F)c12	.	.	.	-7.8%	.
Cc1cccc(CCNC(=O)CSc2nc3c([nH]2)c(=O)n(C)c(=O)n3C)c1	.	.	.	.	-5.6
CC(C)Oc1cccc(-c2ccnc(N3CCC(C(N)=O)CC3)n2)c1	.	.	.	-0.5%	.
N#Cc1nc(Nc2ccc(-c3ccccc3)cc2)nc(NC2CCCC2)n1	.	.	.	20.0%	.
COC(=O)C[C@@H]1CC[C@H]2[C@@H](COc3ccc(NC(=O)Nc4ccccc4Cl)cc3C(=O)N2C)O1	.	.	.	.	-2.8
COc1ccc(-c2cc(=O)oc3cc(O)ccc23)cc1	-0.4%	i	0.8	6.8%	0.4
CCOc1cc(CNS(=O)(=O)c2cn(C)cn2)cc(OCC)c1OCC	-6.3%	i	0.7	4.7%	-3.1
CCOC(=O)COc1ccc(Br)cc1/C=C\c1[nH]c(=O)[nH]c(=O)c1[N+](=O)[O-]	4.9%	-14.4%	-74.0*	6.2%	-27.9
Cc1c2ccccc2cc[n+]1CCCS(=O)(=O)[O-]	1.0%	-1.1%	-0.5	-9.5%	-5.8
Fc1ccc(-[n+]2nc(Nc3ccccc3)sc2-c2c3ccccc3cc3ccccc23)cc1	1.8%	i	-62.8*	0.4%	5.0
COc1ccc(-c2ccc3ncnc(NCCc4cnc[nH]4)c3c2)cc1OC	.	.	.	2.6%	.
COc1cc(C)cc(C(=O)O)c1C1=C(O)c2cccc(O)c2C(=O)C1=O	0.3%	-26.1%	-77.6*	?	-10.3
COc1cc(/C=C2\SC(=O)N(c3ccc(O)cc3)C2=O)cc(OC)c1OC	-9.0%	-2.6%	-0.6	3.7%	3.4
Nc1ccccc1Nc1nc2ccccc2[nH]1	1.2%	-5.2%	0.2	2.9%	-14.4
CCCCC(O)C(=O)Nc1cc(C(F)(F)F)ccc1Cl (stereo not given)	.	.	.	-1.7%	.
CC(C)n1c(=S)[nH]c2c1c(=O)[nH]c(=O)n2C	-4.8%	i	-75.9*	3.5%	0.9
